The values below come from PubChem BioAssay AID686979 (National Center for Advancing Translational Sciences (NCATS), 2013).

About 50,000 (12%) of roughly 420,000 compounds were called active. Not shown: some 26% with an inconclusive outcome. Many of the other results were omitted from the sample, so actives are more common in it than they were. A number with no mark means an inactive call. Calls come from the whole dose curve; as a rule, active = well fitted inhibition curve with a large enough effect; inconclusive = small, poorly fitted or top-dose-only effect; inactive = flat fitted curve, though single readings scatter.
% is set by controls: 0 for no effect and ±100 for the full control effect; potency is the fitted concentration of half-maximal effect.

A short description of the experiment: qHTS for Inhibitors of human tyrosyl-DNA phosphodiesterase 1 (TDP1): qHTS in cells in presence of CPT. Note: nearly all actives have a fitted effect of over 55% in size. The settings on record: chicken DT40 Tdp1-/-;hTDP1 cells + 20 nM CPT, ATP luminescence, 48 h; series mostly up to 46.2 µM; activity change, negative = growth inhibition: at the top concentration. Put shortly: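 Chicken DT40 Tdp1-/- cells complemented with human TDP1, 400 cells/well, exposed to compounds plus 20 nM camptothecin for at least 48 h at 37 C; viability read as ATP content by CellTiter-Glo luminescence.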
Background: qHTS replaces the single test concentration by a dilution series.
`COCCN(C(=O)C(C)N1C(=O)c2ccccc2C1=O)c1c(N)n(CC(C)C)c(=O)[nH]c1=O` (stereo unspecified): the “activity change, negative = growth inhibition” value was -29.5%. Turning to `CC1(C)OC(=O)C2=C(C[C@@H](C3CC3)O[C@H]2c2ccc(Cl)cc2)O1`, the “activity change, negative = growth inhibition” value is -2.98%.

Regarding `COc1ccc(Cl)cc1CSc1ncn[nH]1`, the “activity change, negative = growth inhibition” value is 0.877%. On the same count and under the same terms, then `CC(=O)N1CCC2(CCCN(c3ncccn3)C2)CC1`, with 12.2%; and `CCOCCCN(C)C1CCN(C(=O)c2oc3ccccc3c2NC(=O)Cc2cccc([N+](=O)[O-])c2)CC1`, with -22.5%; and `CC1(C)Oc2ccc3ccc(=O)oc3c2/C(=N/O)C1=O`, with 10.3%. On the same count and under the same terms, the figure for `O=C(N=C1SC2CS(=O)(=O)CC2N1c1ccccc1)c1ccccc1` (stereo unspecified) is 11.5%; for `CCOc1ccc(/C(O)=C2\C(=O)C(=O)N(c3ccc(OC)cc3)C2c2ccccc2[N+](=O)[O-])cc1` (stereo unspecified) it is -12.9%. Turning to `COC(=O)c1ccccc1NC(=O)c1ccc(COc2ccccc2Cl)o1`, the “activity change, negative = growth inhibition” value is -21.6%. Take `O=C(NCc1cccnc1)c1cc(S(=O)(=O)N2CCOCC2)c(Cl)cc1Cl`: the “activity change, negative = growth inhibition” value is 4.04%. In the case of `CCc1ccccc1N1C(=O)C2C3CC(=O)C(c4ccccc43)C2C1=O` (stereo unspecified), the “activity change, negative = growth inhibition” value was 0.543%. Regarding `O=S(=O)(/N=C(/Nc1ccccn1)c1ccccc1)c1ccc(Cl)cc1`, the “activity change, negative = growth inhibition” value was 3.49%. As for `CCC1(CC)NC(=O)N(CC(=O)OCC(=O)Nc2ccc(C(F)(F)F)cc2)C1=O`, the “activity change, negative = growth inhibition” value was -5.2%. The same measure, in the same setting: then `COc1ccc(C)cc1S(=O)(=O)NC1CCCCC1`, with 0.565%; and `CN(Cc1ccccc1)C(=O)COc1ccccc1`, with -19.8%; and `O=C(CN1CCN(c2ccc(Cl)cc2)CC1)N1CCCC1`, with -27.3%.

As for `Cc1ccc(CCN2CC(C(=O)NCCc3ccccc3)CC2=O)cc1` (stereo unspecified), the “activity change, negative = growth inhibition” value was -10.1%. Regarding `Cc1nc(N)[nH]c(=O)c1Oc1cccc(C(F)(F)F)c1`, the “activity change, negative = growth inhibition” value was -5.81%. On to `CCCNC(=O)c1cc(C2CCCCN2S(=O)(=O)c2cn(C)cn2)on1` (stereo unspecified), for which the “activity change, negative = growth inhibition” value is -22.3%. On to `C/C=C/NNC(=O)Cc1ccc(OC)cc1`, for which the Potency is 3.55 µM (active). For `COc1ccccc1CNC(=O)[C@@H]1CCCN1C(=O)[C@@H]1Cc2ccccc2CN1C(=O)OC(C)(C)C`, the Potency is 18.4 µM (active). Consider `Cc1ccc(/C=N/NC(=O)C2=NNC(c3ccccc3)(c3ccccc3)C2)c(O)c1`, for which the Potency is 4.61 µM (active). As for `CCN(c1ccccc1)S(=O)(=O)c1cccc(C(=O)NCc2ccccc2CN2CCOCC2)c1`, the Potency was 20.6 µM (active). For `COc1ccc(NC(=O)CN2C(=O)NC(C)(c3ccccc3)C2=O)cn1` (stereo unspecified), the “activity change, negative = growth inhibition” value was -5.76%. As to `CCCCc1ccc(NC(=S)NCCCN2CCOCC2)cc1`, the “activity change, negative = growth inhibition” value was -16%. With `O=C(O)/C=C/c1cn(-c2ccccc2)nc1-c1cccs1`, the “activity change, negative = growth inhibition” value is -7.54%. For the molecule `COc1ccc(S(=O)(=O)N2CCOCC2)cc1C(=O)NC1CCCCC1`, the “activity change, negative = growth inhibition” value was -6.97%.

Consider `O=C(COC(=O)CCCN1C(=O)c2cccc3cccc(c23)C1=O)NC1CCS(=O)(=O)C1` (stereo unspecified), for which the “activity change, negative = growth inhibition” value is 4.29%.

Regarding `N#Cc1ccc(C(=O)Nc2nc(-c3cccs3)c(C(=O)C(F)(F)F)s2)cc1`, the Potency was 1.64 µM (active). On to `COc1cc(Nc2nc3ccc(Cl)cc3n3cnnc23)cc(OC)c1OC`, for which the Potency is 20.6 µM (active).

As to `O=C(O)CN1CCN(C(c2ccccc2)c2ccccc2)CC1`, the “activity change, negative = growth inhibition” value is -0.379%.

For `Cc1nn(CC(=O)NCc2ccccn2)c(C)c1[N+](=O)[O-]`, the “activity change, negative = growth inhibition” value is 11.2%. For `O=C(CNS(=O)(=O)c1ccc(Br)s1)N1CCN(C(=O)c2ccco2)CC1`, the “activity change, negative = growth inhibition” value is -4.9%.

Regarding `CCC(CC)c1nnc(NC(=O)C2=COCCO2)s1`, the “activity change, negative = growth inhibition” value is 11.4%. For the molecule `CCCCN(C(=O)CSCC(=O)Nc1ccc(OC)cc1)c1c(N)n(CCC)c(=O)[nH]c1=O`, the “activity change, negative = growth inhibition” value is 2.83%. Consider `COc1cc(Cl)c(S(=O)(=O)N2CCN(Cc3ccc4c(c3)OCO4)CC2)cc1Cl`, for which the “activity change, negative = growth inhibition” value is -17.7%. `CCCN(CCC)S(=O)(=O)c1ccc(C(=O)Nc2sc3c(c2C(=O)OC)CCN(CC)C3)cc1`: the Potency was 16.4 µM (active). In the case of `CN1C(=O)C2(OCCCO2)c2cc(Cl)ccc21`, the “activity change, negative = growth inhibition” value was 9.13%. With `O=C(Nc1ccccc1N1CCCCC1)c1cccc(F)c1`, the “activity change, negative = growth inhibition” value was -28.7%. For `Cc1cc(C)cc(Oc2nc3c(C)cccn3c(=O)c2/C=C(\C#N)C(=O)NC2CCS(=O)(=O)C2)c1` (stereo unspecified), the Potency was 16.4 µM (active). Take `CC(C)Cn1c(N)c(C(=O)COC(=O)CN2C(=O)C3CC=CCC3C2=O)c(=O)n(C)c1=O` (stereo unspecified): the Potency is 16.4 µM (active). Consider `COc1ccccc1CNC(=O)CCCn1c(=O)c2ccccc2n(CC(=O)NC2CCCC2)c1=O`, for which the Potency result was “inactive”. For the molecule `Cc1nn(CC(=O)NCCc2ccccc2)c(=O)c2cc3occc3n12`, the “activity change, negative = growth inhibition” value was 1.61%. For `C#Cc1cc(N2CCN(C(=O)c3ccoc3)CC2)n2nc(-c3cccc(Cl)c3)cc2n1`, the Potency is 7.31 µM (active). With `COC(=O)[C@H](C)NC(=O)Nc1ccc(OC(F)(F)F)cc1`, the “activity change, negative = growth inhibition” value was 9.83%. In the case of `CCN(CC)C(=O)c1sc(NC(=O)c2ccco2)c(C#N)c1C`, the “activity change, negative = growth inhibition” value is -16.7%. Regarding `COc1ccc(C2CC(=O)Nc3c2c(=O)nc2c(C)cccn32)cc1OC` (stereo unspecified), the “activity change, negative = growth inhibition” value was -19.8%. Same read-out and setting: the figure for `CS(=O)(=O)N1CCc2cc(C(=O)Nc3ccccc3Br)ccc21` is 1.75%; for `Cc1nc2ccc(NC(=O)C3CCCCC3)cc2s1` it is -1.83%. Turning to `Cc1oc2ccc(O)c(CN3CCC(C)CC3)c2c1C(=O)Nc1ccccc1`, the Potency was 14.6 µM (active). For the molecule `O=C(CSc1ncccn1)NCCc1ccccc1`, the “activity change, negative = growth inhibition” value is -27.8%.

With `O=C(NNS(=O)(=O)c1ccc(Cl)cc1)C1CCN(Cc2ccccc2)CC1`, the “activity change, negative = growth inhibition” value was -15.1%. On the same count and under the same terms, then `Cc1ccc(C(=O)NCCc2nnc(SCC(=O)Nc3cccc(C(=O)O)c3)n2C)cc1`, with 0.587%; and `COc1ccc(NC(=O)C(=O)NCC(=O)Nc2cccc(C(F)(F)F)c2)cc1`, with 15.1%. Take `CC1(C)CN(c2ccc(-c3ccnc4ncnn34)cc2)C1=O`: the “activity change, negative = growth inhibition” value was -8.25%.

`O=C(Cc1ccc(Br)cc1)NCCN1CCOCC1`: the “activity change, negative = growth inhibition” value was 17.8%.

With `COc1ccc(C2=CC(c3ccccc3Cl)n3nc(-c4ccc(Cl)cc4)nc3N2)cc1` (stereo unspecified), the “activity change, negative = growth inhibition” value is -25.4%. On the same count and under the same terms, the figure for `CCN(CC)S(=O)(=O)c1ccc(C(=O)N2CCN(C3=NS(=O)(=O)c4ccccc43)CC2)cc1` is -16.6%. Regarding `O=C(NCCc1ccccc1)Oc1ccc(Cl)cc1`, the “activity change, negative = growth inhibition” value was -2.55%.

Turning to `O=C(OCC(=O)N1CCCCCC1)c1cnc(Cl)c(Cl)c1`, the “activity change, negative = growth inhibition” value is -21.8%. Take `N/C(=N\OC(=O)c1ccc2c(c1)OCO2)c1ccc(Br)cc1`: the “activity change, negative = growth inhibition” value is -16.9%.

With `Cc1cc(C)cc(-n2ccnc2SCC(=O)Nc2nc3ccccc3s2)c1`, the Potency is 18.4 µM (active). Regarding `O=C(CNC(=O)c1cc(S(=O)(=O)N2CCOCC2)ccc1N1CCCC1)Nc1ccc(F)c(F)c1`, the “activity change, negative = growth inhibition” value was -27.5%. Take `c1cncc(-c2nnc3n2C2(CCCCC2)Cc2ccccc2-3)c1`: the “activity change, negative = growth inhibition” value is -13.9%. In the case of `Cc1nn(CCOc2ccc(Br)cc2)c(C)c1[N+](=O)[O-]`, the “activity change, negative = growth inhibition” value was 6.55%. Turning to `COc1ccc(N2C(=O)CC(N3CCC(C(N)=O)CC3)C2=O)cc1` (stereo unspecified), the “activity change, negative = growth inhibition” value was -10.4%.
